Laboratory results: PubChem BioAssay (NCATS)
Records with an inconclusive call do not appear. Active and inactive are the calls of the source. The call rests on the fitted dose curve; in most records, active means well fitted inhibition curve with a large enough effect; inconclusive means small, poorly fitted or top-dose-only effect; inactive means flat fitted curve, though single readings scatter.

Legend:
[1] = qHTS for identification of novel therapeutic agents for treatment of microphthalmiaassociated transcription factor (MiT) renal cell carcinoma (RCC) (AID 1963991); conditions: CellTiter-Glo, 48 h, stronger effect = lower value;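 further: curves scaled with 100% = DMSO viability and 0% = empty wells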
Procedure, shortened: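 UOK109/UOK124/UOK145 (TFE3 fusions, three partners); 500 cells/well; MIPE v4.0, 1912 cpds, 11 conc.; 48 h, 37 C; CellTiter-Glo, 15 min RT; lum. Norm.: DMSO 100%, empty 0%.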

[2] = qHTS profiling for inhibitors of Plasmodium falciparum proliferation (AID 504749); further: nearly all actives have a fitted effect of over 60% in size; further: potency means the concentration at half of the fitted maximal effect;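 on activity, negative = inhibition: 0% = DMSO vehicle and full inhibition = artemisinin control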; conditions: P. falciparum in erythrocytes, SYBR Green DNA, 72 h
Procedure, shortened: (§1)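 Fluorescence of SYBR Green-bound parasite DNA, read at 485/535 nm, served as the growth measure. Infected erythrocytes were cultured with compound 72 h; artemisinin (0.29 uM) and DMSO wells defined the normalization range.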

3D7 = assay: as above; conditions: P. falciparum in erythrocytes, SYBR Green DNA, 72 h; series mostly up to 28.7 µM
Procedure, shortened: as §1

7G8 = assay: as above; conditions: P. falciparum in erythrocytes, SYBR Green DNA, 72 h; series mostly up to 28.7 µM
Procedure, shortened: as §1

AA1029 = assay: as above; conditions: P. falciparum in erythrocytes, SYBR Green DNA, 72 h; series mostly up to 28.7 µM
Procedure, shortened: as §1

AS120 = assay: as above; conditions: P. falciparum in erythrocytes, SYBR Green DNA, 72 h; series mostly up to 28.7 µM
Procedure, shortened: as §1

[3] = TFE3-RCC UOK109 viability, measured here: UOK109 Z-AUC
[4] = TFE3-RCC viability, measured here: UOK124 Z-AUC
[5] = TFE3-RCC viability, measured here: UOK145 Z-AUC
[6] = at 28.7 µM (top of the series), parasite line A
[7] = at 28.7 µM (top of the series), parasite line B

SMILES | z-score [1, 3] | z-score [1, 4] | z-score [1, 5] | activity, negative = inhibition [2, 6] | activity, negative = inhibition [2, 7] | Potency (3D7) | Potency (7G8) | Potency (AA1029) | Potency (AS120) | Potency ([2]; parasite line A) | Potency ([2]; parasite line B) | activity, negative = inhibition ([2]; at 12.8 µM (top of the series), parasite line A) | activity, negative = inhibition ([2]; at 12.8 µM (top of the series), parasite line B)
Nc1cccc2c1CN(C1CCC(=O)NC1=O)C2=O (configuration not stated) | 0.87 | 1.94 | 0.731 | 12.2% (inactive) | 5.27% (inactive) | inactive | inactive | inactive | inactive | – | – | – | –
Cc1nccn1CC1CCc2c(c3ccccc3n2C)C1=O (configuration not stated) | 0.748 | 0.745 | 0.411 | – | – | – | – | – | – | – | – | – | –
CC(C)c1nc(CN(C)C(=O)N[C@H](C(=O)N[C@@H](Cc2ccccc2)C[C@H](O)[C@H](Cc2ccccc2)NC(=O)OCc2cncs2)C(C)C)cs1 | -0.114 | -0.388 | 0.0556 | – | – | – | – | – | – | – | – | – | –
Cc1cccc(C)c1OCC(=O)N[C@@H](Cc1ccccc1)[C@@H](O)C[C@H](Cc1ccccc1)NC(=O)[C@H](C(C)C)N1CCCNC1=O | – | – | – | – | – | 7.08 µM (active) | 0.794 µM (active) | 3.55 µM (active) | 1.41 µM (active) | 8.91 µM (active) | 5.01 µM (active) | – | –
C=CCc1cc(OC)c(O)c(C(=O)NCCO)c1 | 0.957 | 0.641 | 1.25 | 6.75% (inactive) | 10.3% (inactive) | inactive | inactive | inactive | inactive | – | – | – | –
CN(C)CCc1c[nH]c2ccc(Cn3cncn3)cc12 | 0.0634 | 0.723 | 0.764 | 15.9% (inactive) | -0.428% (inactive) | inactive | inactive | inactive | inactive | – | – | – | –
O=C(O)c1cccnc1Nc1cccc(C(F)(F)F)c1 | 0.327 | 0.739 | 0.463 | 8.39% (inactive) | 13.5% (inactive) | inactive | inactive | inactive | inactive | – | – | – | –
C=C(c1ccc(C(=O)O)cc1)c1cc2c(cc1C)C(C)(C)CCC2(C)C | 0.216 | -0.242 | -0.306 | -4.04% (inactive) | 4.75% (inactive) | – | 8.91 µM (active) | inactive | inactive | – | – | – | –
Nc1cc(C(Cl)=C(Cl)Cl)c(S(N)(=O)=O)cc1S(N)(=O)=O | 1.83 | 0.22 | 0.781 | – | – | inactive | inactive | inactive | – | – | – | -2.96% (inactive) | 1.59% (inactive)
COC(=O)N[C@H](C(=O)N[C@@H](Cc1ccccc1)[C@@H](O)CN(Cc1ccc(-c2ccccn2)cc1)NC(=O)[C@@H](NC(=O)OC)C(C)(C)C)C(C)(C)C | 0.351 | -0.0676 | 2.98 | – | – | – | – | – | – | – | – | – | –
